# Experimental data taken from PubChem BioAssay (NCI).
# Compounds without any hit were thinned out: in the full panel of roughly 79,000, 15% have a hit. A number with no mark means an inactive call. Activity calls are given as the source filed them. No stated cut-off is given here; in the data, active means growth inhibition above about 70%; inactive means the rest. Where a SMILES comes first, the peptide text is derived from it. [ ]: non-standard residue; d: D form. The star is where a group is joined. ξ: configuration not given here. X15 = COc1ccc(C(N*)c2ccc(OC)cc2)cc1; NMeF = CN[C@@H](Cc1ccccc1)C(=O)O; NMeD = CN[C@@H](CC(=O)O)C(=O)O; NMeV = CN[C@H](C(=O)O)C(C)C; ξNMeV = CNC(C(=O)O)C(C)C; Boc = CC(C)(C)OC(=O)*; ξNMeA = CNC(C)C(=O)O; ξV = CC(C)C(N)C(=O)O
# Assay: NCI Yeast Anticancer Drug Screen. Data for the mlh1 rad18 strain (AID 175)
# Conditions: S. cerevisiae mlh1 rad18 strain growth inhibition; at 50.0 µM; hits give high values
# In short: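 Yeast w/ defined DNA-repair lesions; compound exposure; growth vs vehicle controls → % inhibition.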
row,Compound,growth inhibition
1,CC(C)(N=NC(C)(C)C(=O)NCCO)C(=O)NCCO,-0.65%
2,COc1ccc(OC)c(/C=C/c2ccc(NC(=O)C(Cl)(Cl)Cl)cc2)c1,10.2%
3,NC1=C(O)C(=O)C(c2ccccc2)O1 (stereo not given),2.5%
4,O=C(O)C(=O)Cc1ccccc1,14.9%
5,Br/C=C\Br,5.35%
6,COc1ccc2c(c1O)-c1c(OC)c(OC)cc3c1[C@H](C2)[N+](C)(C)CC3,-53.4%
7,Cc1ccccc1N(C(=O)C(=O)O)c1ccccc1C,0.15%
8,CC(C)(C)NC(=O)NCc1ccccc1Cl,-8.35%
9,c1csc(-c2nccc3ccccc23)c1,10.6%
10,CC(/C=N\NC(=S)SCc1ccccc1)=N/N=C(N)N,64.6%
11,O=C(O)COc1cc(-c2ccccc2)nc2ccc(F)cc12,10.2%
12,C/C(=C/C(C)O)c1ccccc1 (stereo not given),-6.9%
13,CC1(C)N=C(N)N=C(N)N1CCCCc1ccccc1,-16.6%
14,ClCCCCCCCCCCl,2.15%
15,COc1cccc(/C=N/N(C)c2c([N+](=O)[O-])cc(C(F)(F)F)cc2[N+](=O)[O-])c1O,-5.8%
16,NC(CCCOS(=O)(=O)O)Cc1ccc2ccccc2c1 (stereo not given),8.9%
17,O=C(NNC(=O)c1ccc(Cl)cc1Cl)c1ccccc1,-7.8%
18,O=C(OCC1OC(OCc2ccccc2)C(OC(=O)c2ccccc2)C1OC(=O)c1ccccc1)c1ccccc1 (stereo not given),-24.1%
19,CN(CC#N)CC#N,0.3%
20,O=C(O)C1CCC1C(=O)O (stereo not given),-2.5%

row,Compound,growth inhibition
1,COc1ccc(C(NC(=O)C[C@@H](C(=O)N(C)C(C)C(=O)O)N(C)C(=O)[C@@H]2CCCN2C(=O)[C@H](C(C)C)N(C)C(=O)C(C(C)C)N(C)C(=O)[C@H](Cc2ccccc2)N(C)C(=O)C(NC(=O)OC(C)(C)C)C(C)C)c2ccc(OC)cc2)cc1 (stereo not given in full) (Boc-[ξV][NMeF][ξNMeV][NMeV]P[NMeD](X15)[ξNMeA]-OH),-31.4%
2,CN1C(c2ccco2)NC(=O)C12CCN(Cc1ccccc1)CC2 (stereo not given),16.1%
3,Cc1ccc(S(=O)(=O)OCC2CC=CCC2COC(=O)c2ccc([N+](=O)[O-])cc2)cc1 (stereo not given),6.4%
4,Cc1cnc(Br)c(Br)c1,13.1%
5,COC(=O)/C=C(/C=C1/C(C#N)=C(N)N(c2ccc(Cl)cc2)C1(C)/C(=C/C(=O)OC)C(=O)OC)C(=O)OC (stereo not given),10.7%
6,CCOc1ccccc1/C=C1\NC(=O)NC1=O,-6.7%
7,O=C1c2ccccc2C(=O)c2c(NCCNC(=O)C3CCCN3)ccc(NCCNC(=O)C3CCCN3)c21 (stereo not given),-85.5%
8,COc1ccc([B-]23OCC[N+]2(CNC(=O)c2ccccc2O)CCO3)cc1 (stereo not given),17.6%
9,COCC(=O)C(C(C)=O)C(c1ccc2c(c1)OCO2)C(C(C)=O)C(=O)COC (stereo not given),-2.6%
10,C=CCNC(=O)N(CCCCC(NC(C)=O)C(=O)NCc1ccccc1)Cc1ccccc1 (stereo not given),11.9%
11,CC(C)c1ccccc1OC(=O)NC1CCCCC1,3.95%
12,Cc1ccc(NC(=S)N2CCCCC2C)cc1C (stereo not given),-6.15%
13,CC1C2c3ccccc3C(c3ccccc32)C1CN1C(CCO)COC1c1ccccc1 (stereo not given),7.6%
14,CN1CCn2c(Br)ccc2C1=O,-3.3%
15,CCC(C)(C)C1CCCCC1OC(C)=O (stereo not given),1.25%
16,O=C(/C=C\c1ccc(Cl)cc1)c1ccccc1,2.05%
17,O=C1C(Br)=C(Br)C(=O)C2=C1C1c3ccccc3C2c2ccccc21,97.8% (active)
18,NC(N)=NS(=O)(=O)c1ccc(N)cc1,13%
19,CSC1(C)C(=O)Nc2ccc(C(F)(F)F)cc21 (stereo not given),0.1%
20,O=C1OCC2Cc3ccccc3C(c3ccccc3)=C12 (stereo not given),-1%
